# Compounds with a hit are over-represented: about 1.3% of the library has one in this group of screens.
# COUP-TFII inh – inhibitors of human COUP-TFII (NR2F2). HEK293T NGFI-A luciferase reporter, luminescence. P24468. inhibition, % at 8.6 µM. 370,000 tested, 0.7% active;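 active = inhibition above a per-plate cutoff, mean inhibition of test wells between control levels plus 3 SD, cut at about 38% in these data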;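 note: cells cotransfected with COUP-TFII expression vector driving the NGFI-A reporter; 0% = median of COUP-TF2 test wells and 100% = reporter-only cells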
# Target sequence (P24468 whole entry, looked up): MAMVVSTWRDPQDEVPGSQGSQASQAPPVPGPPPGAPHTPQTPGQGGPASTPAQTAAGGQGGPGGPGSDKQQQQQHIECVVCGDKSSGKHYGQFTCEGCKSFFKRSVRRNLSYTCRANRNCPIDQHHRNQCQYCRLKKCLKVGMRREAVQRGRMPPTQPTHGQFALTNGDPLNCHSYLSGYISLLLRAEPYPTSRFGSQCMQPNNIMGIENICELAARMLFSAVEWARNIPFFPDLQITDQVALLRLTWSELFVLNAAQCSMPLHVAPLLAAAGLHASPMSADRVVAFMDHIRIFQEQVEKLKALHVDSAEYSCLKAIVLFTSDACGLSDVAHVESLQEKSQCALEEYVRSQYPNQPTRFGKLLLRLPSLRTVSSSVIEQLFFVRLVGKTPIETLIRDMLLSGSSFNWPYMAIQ
# Gli-Sufu block – blocks Gli-Sufu signaling in a luciferase reporter; inhibition, % at 5 µM; AID 588413; 340,000 tested, 0.74% active; Sufu-KO-LIGHT fibroblasts, Gli luciferase reporter luminescence;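 active = inhibition above about 55%, limit read from the data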;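 note: 0% = DMSO-treated cells and 100% = wells with medium but no cells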
# SRC2 inh – inhibits human steroid receptor coactivator 2 | Q15596 | HEK293 GAL4-SRC2 luciferase reporter, luminescence | inhibition, % at 9 µM | 370,000 tested, 0.17% active | AID 651957;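 active = inhibition above the mean inhibition of all tested compounds plus 3 SD, set per campaign, cut at about 52% in these data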;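 note: 0% = DMSO treated cells and 100% = cells given Gossypol at 36 µM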
# NCOA3 inh – inhibits human SRC3 coactivator. inhibition, % at 3.6 µM. HEK293 GAL4-SRC3 luciferase reporter, luminescence. Q9Y6Q9. AID 588352. 360,000 tested, 0.17% active;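 active = inhibition above a per-campaign cutoff, the mean of all compounds plus 3 SD, cut at about 60% in these data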;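 note: 0% = DMSO-treated cells and 100% = gossypol-treated cells at 36 µM; higher means less SRC3-driven luciferase light from the GAL4 reporter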
# LRH-1 inv ag – NR5A2 inverse agonism in reporter assay; 360,000 tested, 0.13% active; O00482; HEK293T StAR-luciferase reporter, LRH-1 transfected, 24 h; inhibition, % at 3.6 µM; AID 602396;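 active = inhibition above the mean inhibition of all tested compounds plus 3 SD, cut at about 73% in these data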;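 note: 0% = DMSO wells and 100% = reporter-only cells lacking LRH-1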
# NCOA1 inh – inhibitors of human steroid receptor coactivator 1 (SRC1); Q15788; 360,000 tested, 0.12% active; inhibition, % at 3.6 µM; HEK293 GAL4-SRC1 luciferase reporter, luminescence; AID 588354;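 active = inhibition above the campaign mean plus 3 SD, with each screening campaign given its own cutoff, cut at about 60% in these data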;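 note: 0% = DMSO treated cells and 100% = gossypol at 36 µM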
# Gal4-VP16 ctr – VP16 inhibition counter-screen for COUP-TFII; shares compounds with COUP-TFII inh; HEK293 Gal4-VP16 luciferase reporter, luminescence; inhibition, % at 8.5 µM; 2,500 tested, 25% active; in the data active = inhibition above about 13%
# NR2F2 inh conf – COUP-TFII (NR2F2) inhibition, confirmation assay | HEK293 NGFI-A luciferase reporter, luminescence | 2,500 tested, 45% active | inhibition, % at 8.5 µM | shares compounds with COUP-TFII inh;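 active = mean inhibition over three repeats above a set limit taken from the earlier primary screen, cut at about 38% in these data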;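 note: 100% = cells given the luciferase reporter alone without the COUP-TF2 vector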
# Numbers without * were called inactive; i = inactive; nt = no result shown; ! = a repeat was not active.
SMILES,COUP-TFII inh,Gli-Sufu block,SRC2 inh,NCOA3 inh,LRH-1 inv ag,NCOA1 inh,Gal4-VP16 ctr,NR2F2 inh conf
Cn1cc(C2(C)CCOc3ccccc32)c2ccccc21 (stereo unspecified),-21,nt,14,nt,nt,nt,nt,nt
CCOc1ccc(-c2nc(CSCC(=O)N3CCN(c4cccc(OC)c4)CC3)c(C)o2)cc1,66*,8,59*,18,28,13,17*,44*
O=C(NCc1cccnc1)c1ccc(COc2ccc(Cl)cc2)cc1,66*,24,14,18,7,-12,-17,4
CN(C)S(=O)(=O)N1CCC(Oc2cccc(C(=O)NC3CCCCCC3)c2)CC1,63*,47,24,11,39,18,5,66*
CCc1ccc(CNC(=O)c2cc3c(C)nc4ccccc4c3o2)cc1,51*,39,41,6,14,2,6,37
CCN1C(=NCCOC)N[C@@H](CCc2ccccc2)[C@H](C(=O)OC)[C@H]1C,10,10,-24,5,13,-1,nt,nt
CCOc1cc(/C=C2\CN(CC)C/C(=C\c3ccc(O)c(OCC)c3)C2=O)ccc1O,79*,-2,10,43,46,51,48*,72*
COc1cccc2c(=O)cc(C)n(CC(=O)Nc3cccc(C)c3)c12,47*,49,-8,10,0,3,-8,16
N#Cc1ccc(NC(=O)OC2CC3CC2[C@H]2CCCCN2[C@H]3Cc2ccccc2)cc1 (stereo partly specified),-6,nt,10,nt,nt,nt,nt,nt
c1cc(-c2cnc3cccnn23)c2cccnc2c1,46*,nt,66*,58,25,63*,4,26
COc1cc(C(C(=O)NCC2CCCO2)N(C(=O)Cn2nnc3ccccc32)c2ccc(C(C)=O)cc2)ccc1O (stereo unspecified),-11,-6,-18,-25,-6,-1,nt,nt
O=C(CCCN1C(=O)/C(=C/c2ccccc2Cl)SC1=S)NCCCN1CCOCC1,63*,10,79*,15,18,18,10,15
O=C(NC1=NC2(C=C3CCCCC3n3c(=O)n(-c4ccccc4)c(=O)n32)CN1CC1CC1)c1ccccc1 (stereo unspecified),-6,nt,5,nt,nt,nt,nt,nt
O=C(CSc1nnc(-c2cccnc2)n1-c1ccc(Cl)cc1)Nc1ccc(S(=O)(=O)Nc2nccs2)cc1,12,nt,0,nt,nt,nt,nt,nt
COc1ccc(-c2cc(NC(=O)Cc3c(C)[nH]c4ccccc34)ccc2Nc2cccnc2)cc1F,0,nt,-18,nt,nt,nt,nt,nt
COc1ccc(C(=O)NNC(=O)c2ccccn2)cc1,46*,-54,36,-8,-101,-42,-112,-64
Cc1sc(NC(=O)c2ccco2)c(C(c2cccnc2)N2CCC(C)CC2)c1C (stereo unspecified),51*,11,10,27,29,31,2,49*
O=C(Nc1ccc(Cl)c(Cl)c1)C1CCN(c2ncccn2)CC1,15,nt,-11,nt,nt,nt,nt,nt
Cc1nn(-c2ccccc2Cl)c(Cl)c1/C=N/Nc1nc2ccccc2s1,86*,86*,81*,79*,41,67*,88*,102*
CC(=O)c1ccc(N2CCN(S(=O)(=O)c3ccc4c(c3)CC(C)N4C(C)=O)CC2)cc1 (stereo unspecified),59*,57*,5,19,41,13,-2,44*
C=CCCC1CN(Cc2ccc(OC)cc2)S(=O)(=O)c2c(NCc3cc(OC)c(OC)c(OC)c3)cccc2O1 (stereo unspecified),43*,nt,-7,nt,nt,nt,0,28
COCC1CN(CCc2ccc(F)cc2)S(=O)(=O)c2c(F)cccc2O1 (stereo unspecified),-1,nt,1,nt,nt,nt,nt,nt
C=CC(=O)N1C/C(=C/c2ccc(F)cc2)C(=O)/C(=C\c2ccc(F)cc2)C1,106*,12,96*,-201,60,i,86*,104*
COC(=O)[C@]12C[C@H](CC(=O)NCC34CC5CC(CC(C5)C3)C4)C(=O)N(Cc3ccco3)C1=C[C@H](COCc1ccccc1)O[C@@H]2C,-15,nt,-5,nt,nt,nt,nt,nt
CCC(C)NC(=O)COC(=O)Cc1sc(N)nc1-c1ccc(C)cc1 (stereo unspecified),-10,0,4,1,17,-5,nt,nt
SMILES,COUP-TFII inh,Gli-Sufu block,SRC2 inh,NCOA3 inh,LRH-1 inv ag,NCOA1 inh,Gal4-VP16 ctr,NR2F2 inh conf
Cc1ccc(-c2cc(C(=O)NN=Cc3ccc(N(C)C)cc3)[nH]n2)cc1C,0,nt,-34,nt,nt,nt,nt,nt
C=CCN1[C@H](C#N)[C@@H](c2ccc(C#Cc3ccccc3OC)cc2)[C@H]1CO,19,nt,32,nt,nt,nt,nt,nt
C#CCN(C[C@@H]1[C@@H](OC(=O)NCc2ccccc2F)[C@@H](OC(=O)NCc2ccccc2F)Cn2c(=O)ccc(=O)n21)S(=O)(=O)c1ccc(C)cc1,63*,nt,22,36,25,5,23*,37
CCC[C@H]1[C@@H](NC(=O)Nc2ccc3c(c2)OCO3)CC[C@@]23CCCN2C(=O)CCC[C@@H]13,-1,nt,nt,nt,nt,nt,nt,nt
Cc1ccc(-c2nnc(SCC(=O)Nc3ccccc3F)o2)cc1,64*,-34,62*,9,32,33,24*,40*
CCOC(=O)N1CCN(C(=O)C[C@H]2C[C@@]3(C(=O)OC)C(=C[C@H](COCc4ccccc4)O[C@@H]3C)N(Cc3cccc4ccccc34)C2=O)CC1,-1,nt,20,nt,nt,nt,nt,nt
O=S(=O)(NC1CCCC1)c1ccc(S(=O)(=O)N2CCc3ccccc32)cc1,40*,47,10,3,22,7,-4,10
CCCCNC(=O)C[C@@H]1C(=O)N(CCc2ccc(Cl)cc2)C2=CCCCC[C@]21C(=O)OC,-10,nt,-10,nt,nt,nt,nt,nt
O[C@@H]1[C@@H](O)C=C2CCN3Cc4cc5c(cc4[C@H]1C23)OCO5 (stereo partly specified),56*,69*,36,89*,98*,75*,3,26
CCc1ccc(/C=C2/SC(=S)N(CCC(=O)NCCCN3CCOCC3)C2=O)cc1,-1,8,-27,-6,-6,-51,nt,nt
Clc1ccc([C@H]2OC[C@@]3(CNCC4CC4)CS[C@H](c4ccc(Cl)cc4)N23)cc1,7,nt,6,nt,nt,nt,nt,nt
OC(CN1CCN(c2cccc(Cl)c2)CC1)c1ccccc1 (stereo unspecified),6,6,-1,-1,22,26,nt,nt
COCCn1c(C)cc(C(=O)CSc2nnnn2C2CCCC2)c1C,59*,16,39,34,24,43,35*,68*
CC(=O)NC(c1ccco1)c1ccc2cccnc2c1O (stereo unspecified),nt,-10,nt,31,43,8,nt,nt
C=CCC12C=C(OC)C(=O)C(C1=O)C(c1ccc(OC)cc1)C2C (stereo unspecified),3,nt,-33,nt,nt,nt,nt,nt
Cc1cn([C@H]2C=C[C@@H](CO)O2)c(=O)[nH]c1=O,61*!,7,-15,-6,-2,-8,-1,-13
Cc1ccc(S(=O)(=O)N(C)CCCC(=O)Nc2ccc(F)cc2)cc1,1,4,6,-6,13,-3,nt,nt
